Measurements: PubChem BioAssay (EPA / NIEHS)
Activity calls are given as the source filed them. The calls were made as follows: active = hit-call score of the fitted dose curve at least 0.9, where 1 is the maximum; inactive = score below 0.9.

Assay: CCTE_Harrill_HTTr_Viability_PRF_DMEM_24hr: (Pilot) CCTE's 24-hour Cell Viability Assessment for the High-Throughput Transcriptomics (HTTr) Platform, in MCF-7 cells cultured in phenol red-free DMEM + 10% charcoal-stripped fetal bovine serum, Harrill Lab (AID 2283980)
Procedure, shortened: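 Propidium iodide exclusion imaged at 24 h after dosing scores viability; cells were MCF-7 grown in phenol red-free DMEM plus 10% charcoal-stripped serum, tested in eight concentrations, fitted in both directions against DMSO.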
In the case of `CON=C(C(=O)OC)c1ccccc1CON=C(C)c1cccc(C(F)(F)F)c1`, the outcome is reported as “inactive”. In the case of `CCNc1nc(Cl)nc(NC(C)(C)C#N)n1`, the outcome is reported as “inactive”. For `C=C(C)[C@H]1Cc2c(ccc3c2O[C@@H]2COc4cc(OC)c(OC)cc4[C@@H]2C3=O)O1`, the AC50 was 0.0246 µM (active). For `CC(C1CC1)C(O)(Cn1cncn1)c1ccc(Cl)cc1` (stereo not drawn), the outcome was “inactive”.

Assay: CCTE_Harrill_HTTr_Apoptosis_DMEM_6hr: (Pilot) CCTE's 6-hour Apoptosis Assessment for the High-Throughput Transcriptomics (HTTr) Platform, in MCF-7 cells cultured in DMEM + 10% fetal bovine serum, Harrill Lab (AID 2283981)
Procedure, shortened: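 MCF-7 cells grown in DMEM + 10% FBS were exposed for 6 hours to an eight-point dilution series. CellEvent Caspase 3/7 Green signal was imaged; activity fitted bidirectionally against DMSO.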
For `CON=C(C(=O)OC)c1ccccc1CON=C(C)c1cccc(C(F)(F)F)c1`, the outcome was “inactive”. For `CCNc1nc(Cl)nc(NC(C)(C)C#N)n1`, the outcome was “inactive”. In the case of `C=C(C)[C@H]1Cc2c(ccc3c2O[C@@H]2COc4cc(OC)c(OC)cc4[C@@H]2C3=O)O1`, the outcome is reported as “inactive”. With `CC(C1CC1)C(O)(Cn1cncn1)c1ccc(Cl)cc1` (stereo not drawn) the outcome was “inactive”.

Assay: CCTE_Harrill_HTTr_Apoptosis_DMEM_12hr: (Pilot) CCTE's 12-hour Apoptosis Assessment for the High-Throughput Transcriptomics (HTTr) Platform, in MCF-7 cells cultured in DMEM + 10% fetal bovine serum, Harrill Lab (AID 2283982)
Procedure, shortened: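 Caspase-3/7 activity was measured by high-content imaging (CellEvent Caspase 3/7 Green) after a 12-hour exposure of MCF-7 cells grown in DMEM with 10% FBS. Eight-point concentration series, fitted bidirectionally against vehicle.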
With `CON=C(C(=O)OC)c1ccccc1CON=C(C)c1cccc(C(F)(F)F)c1` the outcome was “inactive”. In the case of `CCNc1nc(Cl)nc(NC(C)(C)C#N)n1`, the outcome is reported as “inactive”. In the case of `C=C(C)[C@H]1Cc2c(ccc3c2O[C@@H]2COc4cc(OC)c(OC)cc4[C@@H]2C3=O)O1`, the outcome is reported as “inactive”. For `CC(C1CC1)C(O)(Cn1cncn1)c1ccc(Cl)cc1` (stereo not drawn), the outcome was “inactive”.

Assay: CCTE_Harrill_HTTr_Apoptosis_DMEM_24hr: (Pilot) CCTE's 24-hour Apoptosis Assessment for the High-Throughput Transcriptomics (HTTr) Platform, in MCF-7 cells cultured in DMEM + 10% fetal bovine serum, Harrill Lab (AID 2283983)
Procedure, shortened: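 Caspase-3/7 activity read by high-content imaging (CellEvent Green reagent) 24 h after dosing. MCF-7 cells grown in DMEM with 10% FBS received an eight-point concentration series; fits were bidirectional versus DMSO.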
For `CON=C(C(=O)OC)c1ccccc1CON=C(C)c1cccc(C(F)(F)F)c1`, the outcome was “inactive”. For `CCNc1nc(Cl)nc(NC(C)(C)C#N)n1`, the outcome was “inactive”. In the case of `C=C(C)[C@H]1Cc2c(ccc3c2O[C@@H]2COc4cc(OC)c(OC)cc4[C@@H]2C3=O)O1`, the outcome is reported as “inactive”. For `CC(C1CC1)C(O)(Cn1cncn1)c1ccc(Cl)cc1` (stereo not drawn), the outcome was “inactive”.

Assay: CCTE_Harrill_HTTr_Apoptosis_PRF_DMEM_6hr: (Pilot) CCTE's 6-hour Apoptosis Assessment for the High-Throughput Transcriptomics (HTTr) Platform, in MCF-7 cells cultured phenol red-free DMEM + 10% charcoal-stripped fetal bovine serum, Harrill Lab (AID 2283984)
Procedure, shortened: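 Caspase-3/7 activity (CellEvent Green) read by high-content imaging 6 h after dosing, eight concentrations. Cells: MCF-7, phenol red-free DMEM with 10% charcoal-stripped serum. Curves fit both directions against DMSO.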
For `CON=C(C(=O)OC)c1ccccc1CON=C(C)c1cccc(C(F)(F)F)c1`, the outcome was “inactive”. With `CCNc1nc(Cl)nc(NC(C)(C)C#N)n1` the outcome was “inactive”. With `C=C(C)[C@H]1Cc2c(ccc3c2O[C@@H]2COc4cc(OC)c(OC)cc4[C@@H]2C3=O)O1` the outcome was “inactive”. For `CC(C1CC1)C(O)(Cn1cncn1)c1ccc(Cl)cc1` (stereo not drawn), the outcome was “inactive”.

Assay: CCTE_Harrill_HTTr_Apoptosis_PRF_DMEM_12hr: (Pilot) CCTE's 12-hour Apoptosis Assessment for the High-Throughput Transcriptomics (HTTr) Platform, in MCF-7 cells cultured in phenol red-free DMEM + 10% charcoal-stripped fetal bovine serum, Harrill Lab (AID 2283985)
Procedure, shortened: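 Caspase-3/7 activity by CellEvent Green high content imaging after 12 h compound exposure (eight concentrations) in MCF-7 grown in phenol red-free DMEM plus 10% charcoal-stripped serum; DMSO as baseline.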
For `CON=C(C(=O)OC)c1ccccc1CON=C(C)c1cccc(C(F)(F)F)c1`, the outcome was “inactive”. In the case of `CCNc1nc(Cl)nc(NC(C)(C)C#N)n1`, the outcome is reported as “inactive”. With `C=C(C)[C@H]1Cc2c(ccc3c2O[C@@H]2COc4cc(OC)c(OC)cc4[C@@H]2C3=O)O1` the outcome was “inactive”. With `CC(C1CC1)C(O)(Cn1cncn1)c1ccc(Cl)cc1` (stereo not drawn) the outcome was “inactive”.

Assay: CCTE_Harrill_HTTr_Apoptosis_PRF_DMEM_24hr: (Pilot) CCTE's 24-hour Apoptosis Assessment for the High-Throughput Transcriptomics (HTTr) Platform, in MCF-7 cells cultured in phenol red-free DMEM + 10% charcoal-stripped fetal bovine serum, Harrill Lab (AID 2283986)
Procedure, shortened: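 Eight concentrations tested for 24 h on MCF-7 grown in charcoal-stripped serum, phenol red-free DMEM. High content imaging of CellEvent Caspase 3/7 Green signal gives apoptosis read-out, fitted both ways relative to DMSO.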
In the case of `CON=C(C(=O)OC)c1ccccc1CON=C(C)c1cccc(C(F)(F)F)c1`, the outcome is reported as “inactive”. In the case of `CCNc1nc(Cl)nc(NC(C)(C)C#N)n1`, the outcome is reported as “inactive”. With `C=C(C)[C@H]1Cc2c(ccc3c2O[C@@H]2COc4cc(OC)c(OC)cc4[C@@H]2C3=O)O1` the outcome was “inactive”. In the case of `CC(C1CC1)C(O)(Cn1cncn1)c1ccc(Cl)cc1` (stereo not drawn), the outcome is reported as “inactive”.
